The panel holds about 83,000 compounds, 20% with a hit somewhere; the sample as a whole holds those more often.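 48-hour exposure, single concentration, 96-well plates; percent growth endpoint where 0 means no net growth. Active: below 10.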 Calls of active or inactive are those of the source.
What follows are molecules tested on SNB-75 CNS (assay: NCI-60 one-dose screen, 48 h (100 = growth as untreated, 0 = no growth, -100 = all killed)). Conditions: 10 µM unless noted.
Description: Growth inhibition of the SNB-75 human tumor cell line is measured as a screen for anti-cancer activity. Cells are grown in 96 well plates and exposed to the test compound for 48 hours. Compounds are tested at a single concentration, which is 10^-5 M for most compounds. The reported endpoint is percent growth (GI% or GIPRCNT), where numbers from 0 - 100% represent growth inhibition, and numbers from -100% - 0 represent cell death. For example, a value of 40 represents 60% growth inhibition. A value of 0 means no net growth occurred over the course of the experiment. A value of -40 indicates 40% of cells at the beginning of the experiment died by the end of the experiment. A value of -100 means all cells are dead at the end of the experiment.
NCI-60 Human Tumor Cell Lines Screen was performed using the standard one-dose NCI protocol, which is described in more detail at https://dtp.cancer.gov/discovery_development/nci-60/default.htm.
Compounds with GIPRCNT values below 10 were considered active. Activity score was based on GIPRCNT using the following formula: […]
Score is 0 for GIPRCNT values of 100 or above, 50 for GIPRCNT values of 0, and 100 for GIPRCNT values of -100.
In the case of `O=C(Oc1ccc([N+](=O)[O-])cc1)c1ccc(CBr)cc1`, the growth is reported as 89.2% (inactive).
With `O=C1CSC(c2ccc(O)cc2)N1c1nnc(Cn2cnnc2)o1` (stereo not given) the growth was 53.8% (inactive).
For `COc1cc2ccccc2cc1C(=O)NC(=S)Nc1ccc(-c2nc3ccccc3[nH]2)cc1`, the growth was 54.4% (inactive).
For `O=C(C[C@@]1(O)C(=O)Nc2c(Cl)ccc(Cl)c21)c1ccc(C2CC2)cc1`, the growth was -29.9% (active).
With `CCOC(=O)c1c(C)nc2c(c1N)/C(=C/c1cc(OC)c(OC)c(OC)c1)C(=O)N2c1ccc(OC)cc1` the growth was 73.9% (inactive).
With `COC(=O)CNC(=O)C(=O)c1c(O)c(O)c(C(C)C)c2cc(C)c(-c3c(C)cc4c(C(C)C)c(O)c(O)c(C(=O)C(=O)NCC(=O)OC)c4c3O)c(O)c12` the growth was 57.5% (inactive).
`C=CCO[C@H]1CO[C@H]2[C@@H]1OC[C@@H]2Oc1ccc(Nc2ccnc(Nc3ccc(O[C@H]4CO[C@H]5[C@@H]4OC[C@@H]5OCC=C)c(Cl)c3)n2)cc1Cl` was tested, and the growth was 0.0674% (active).
With `CCOc1ccc(S(=O)(=O)c2ccc(C)cc2)c2c1no[n+]2[O-]` the growth was 54.7% (inactive).
With `CC(=O)Nc1nccs1` the growth was 106% (inactive).
In the case of `COC(=O)CCCNC(=O)C(=O)c1c(O)c(O)c(C(C)C)c2cc(C)c(-c3c(C)cc4c(C(C)C)c(O)c(O)c(C(=O)C(=O)NCCCC(=O)OC)c4c3O)c(O)c12`, the growth is reported as 49.6% (inactive).
For `Cc1cc(C(c2ccccc2)c2ccccc2)ccc1NS(=O)(=O)c1ccccc1`, the growth was 95.4% (inactive).
For `Cc1cc(-c2noc(C(F)(F)F)n2)ccc1N1CCN(c2cc(C(=O)N(C)C)no2)CC1`, the growth was 73% (inactive).
In the case of `O=C(/C=C/C12c3ccccc3C(c3ccccc31)C1C(=O)N(c3ccc(Cl)cc3)C(=O)C12)c1ccccn1` (stereo not given), the growth is reported as -18.7% (active).
With `COc1ccc(-c2nc3sc4c(c3c(=O)[nH]2)CCCC4)c2ccccc12` the growth was -25.5% (active).
With `Cc1[nH]c(-c2nc3ccccc3[nH]2)c(C)c1C(=O)NNc1ccc(Cl)cc1` the growth was 87.1% (inactive).
With `CCN(CC)CCCNC(=O)c1ccc(N)cc1O` the growth was 113% (inactive).
In the case of `Nc1c(-c2nc3ccc(Br)cc3c(=O)[nH]2)nnn1-c1ccccc1`, the growth is reported as 79.5% (inactive).
In the case of `Clc1ccc(/C=N\N=c2\scc(-c3ccc(Cl)cc3)n2/N=C/c2ccc(Cl)cc2)cc1`, the growth is reported as 91.6% (inactive).
With `Nc1ccc(CCCCc2ccccc2)c(Cl)c1` the growth was 75.2% (inactive).
For `COc1cc2c(c(OC)c1OC)C(=O)/C(=C/c1cc(C)c(O)c(C)c1)S2`, the growth was 4.46% (active).
For `Cl.[Pt].[c-]1ccccc1-c1ccccn1.c1ccc(P(c2ccccc2)C([PH+](c2ccccc2)c2ccccc2)[PH+](c2ccccc2)c2ccccc2)cc1`, the growth was 7.24% (active).
`Clc1cnc(Nc2ccc(OCCN3CCCC3)cc2)nc1NCc1ccco1` was tested, and the growth was -3.83% (active).
With `COc1ccc(/C(C)=C(\c2ccc(Cl)cc2)c2ccc(OCCN(C)C)cc2)cc1F` the growth was 75.4% (inactive).
For `CC(C)(C)N1CC(OC(N)=O)C1`, the growth was 81.6% (inactive).
With `O=c1[nH]nc(-c2ccc(Cl)cc2)cc1Cc1ccccc1` the growth was 88.3% (inactive).
`Clc1ccc(/C=C/c2nc(Nc3ccc(Cl)cc3)c3ccccc3n2)cc1` was tested, and the growth was 93.6% (inactive).
For `O=c1cc(-c2ccc(OCc3ccccc3)cc2)oc2c(I)c(OCc3ccccc3)cc(OCc3ccccc3)c12`, the growth was 79.7% (inactive).
In the case of `CNC(=O)c1c(NC(=O)c2ccc(C(C)(C)C)cc2)sc2c1CCC(=O)C2`, the growth is reported as -27.8% (active).
With `COc1cc2oc(-c3cccc(C(=O)Nc4ccc(C#N)cc4)c3)cc(=O)c2c(O)c1OC` the growth was 83.9% (inactive).
For `N=C(N)c1ccc(-c2ccc(-c3ccc(Cl)cn3)s2)cc1`, the growth was 62% (inactive).
`COc1ccc(OC)c(/C=C2\COc3ccc(O)c(O)c3C2=O)c1` was tested, and the growth was 11.7% (inactive).
For `O=c1[nH]c(NCc2nnnn2-c2ccc(Br)cc2)nc2sc3c(c12)CCCC3`, the growth was 93.2% (inactive).
`CCC(O)(C(c1ccccc1)c1ccccn1)C(c1ccccc1)c1ccccn1` (stereo not given) was tested, and the growth was 99.4% (inactive).
For `Clc1ccc(-c2nnc(Cn3ccnc3)o2)cc1`, the growth was 91.8% (inactive).
In the case of `CSc1nc(N)c(CNC(C)c2ccccc2)c(=O)n1C` (stereo not given), the growth is reported as 93.4% (inactive).
In the case of `CC[C@]1(O)C[C@H]2CN(CCc3c([nH]c4ccccc34)[C@@](C(=O)OC)(c3cc4c(cc3OC)N(C=O)[C@H]3[C@@](O)(C(=O)OC)[C@H](OC(C)=O)[C@]5(CC)C=CCN6CC[C@]43[C@@H]65)C2)C1`, the growth is reported as 15.7% (inactive).
`CC(C)CCC[C@@H](C)[C@H]1CCC2C3=CCC4C(=O)C=CC(=O)C4C3CC[C@@]21C` (stereo not given in full) was tested, and the growth was 7.34% (active).
In the case of `COc1cc(-c2ccc(N=Nc3c(O)c(C(=O)Nc4ccccc4OC)cc4ccccc34)c(OC)c2)ccc1N=Nc1c(O)c(C(=O)Nc2ccccc2OC)cc2ccccc12`, the growth is reported as 74.8% (inactive).
For `CCNCCNc1cc(-c2ccc(C#N)cc2)c(C#N)c2nc3ccccc3n12`, the growth was -20.4% (active).
`CC(C)(C)CC(C)(C)Nc1c(-c2ccc(-c3ccccc3)cc2)nc2cnccn12` was tested, and the growth was 88.7% (inactive).
